# From PubChem
# Compounds with a hit are over-represented: about 6% of the library has one in this group of screens.
# D1 agonist – Allosteric Agonists of the Human D1 Dopamine Receptor: qHTS; HEK293 T-REx D1 cells, calcium flux, agonist mode; AID 504660, 2011; activation, % at 2 µM; D(1A) dopamine receptor (Homo sapiens), P21728; actives 1% (n = 360,000); in the data active = activation above about 30%; also: 0% is about no effect
#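 Agonism was scored from calcium flux recorded over 180 s (1 read/s) after pintool compound addition, following a 10-cycle baseline. Cells were inducible force-coupled HEK293 TREx D1, plated overnight at 30 C and loaded with no-wash calcium dye.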
# D3 ag – qHTS of D3 Dopamine Receptor Agonist: qHTS; D(3) dopamine receptor (Homo sapiens), P35462; D3R DiscoveRx beta-arrestin cells, luminescence, 90 min; max activation, %; actives 0.58% (n = 410,000); AID 652048, 2013; in the data active = max activation above about 30%; also: 0% is about no effect
# Target sequence (P35462 whole entry, looked up): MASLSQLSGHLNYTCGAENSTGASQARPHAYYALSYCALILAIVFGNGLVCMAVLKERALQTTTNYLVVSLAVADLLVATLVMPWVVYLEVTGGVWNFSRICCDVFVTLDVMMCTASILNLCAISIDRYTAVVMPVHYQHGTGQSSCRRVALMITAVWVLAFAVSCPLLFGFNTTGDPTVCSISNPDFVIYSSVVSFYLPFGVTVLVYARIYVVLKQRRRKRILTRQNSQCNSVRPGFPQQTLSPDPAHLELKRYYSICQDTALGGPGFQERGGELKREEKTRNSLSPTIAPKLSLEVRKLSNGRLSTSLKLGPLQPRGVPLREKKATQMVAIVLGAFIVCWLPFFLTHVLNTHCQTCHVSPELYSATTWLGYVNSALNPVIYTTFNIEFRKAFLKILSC
#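 Cells at 1500/well, incubated overnight, then treated with pinned compounds (dopamine as control) for 90 min at 37 degrees C. DiscoveRx reagent added for 30 - 60 minutes at room temperature; luminescence read.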
# D3 antag – qHTS of D3 Dopamine Receptor Antagonist: qHTS; max response, negative = inhibition, %; actives 2.5% (n = 360,000); D3R cells, DiscoveRx beta-arrestin luminescence, antagonist mode; stronger effect = lower value; in the data active = max response below about -50%; inconclusive = no clear call, values can overlap the other calls; also: % is scaled to controls: 0 for no effect and ±100 for the full control effect
#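 Cells expressing the human receptor were seeded at 1500 cells/well, incubated overnight at 37 degrees C in 5% CO2, then exposed to library compounds with dopamine controls for 90 minutes at 37 degrees C before luminescent detection.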
# D1 antagonist – Antagonist of Human D 1 Dopamine Receptor: qHTS. D(1A) dopamine receptor (Homo sapiens), P21728. HEK293 TREx D1 cells, calcium flux, dopamine EC80; stronger effect = lower value. activity change, negative = inhibition, % at 10 µM. actives 3.2% (n = 360,000). AID 504652, 2011; in the data active = activity change below about -30%; also: % is scaled to controls: 0 for no effect and ±100 for the full control effect
#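 Antagonism measured as reduced calcium response to an EC80 dopamine addition following 180 s compound pre-read; cells were inducible HEK293 Trex D1 plated overnight at 30 C, read kinetically at 1 cycle/sec.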
# D1 potentiator – Potentiators of Human D1 Dopamine Receptor: qHTS. HEK293 TREx D1 cells, calcium flux, dopamine EC20 potentiation. potentiation, % at 10 µM. actives 0.036% (n = 360,000); in the data active = potentiation above about 30%; also: 0% is about no effect
# An asterisk follows results filed as active; ? = inconclusive; nt = no result shown.
SMILES,D1 agonist,D3 ag,D3 antag,D1 antagonist,D1 potentiator
CCCn1c(SCC(=O)N2c3ccc(F)cc3CCC2C)nnc1-c1ccccn1 (stereo not drawn),-1,-2,-11,14,0
OCCN1CCN(Cc2cc(Br)cc(Br)c2O)CC1,4,-26,-51*,5,-1
CCCSc1cc(NCCOC(C)=O)c([N+](=O)[O-])c2nonc12,1,3,4,7,1
Cc1ccc(S(=O)(=O)CCC(=O)NCCN2C(=O)S/C(=C/c3ccc(F)cc3)C2=O)cc1,6,6,46,-26,-6
Cc1cccc(C)c1NC(=S)N1CCCN(Cc2ccc(F)cc2)C1,1,-8,-14,-11,-3
CC(=O)N1CCc2cc(C(=O)CN3CCC(C)CC3)ccc21,2,-9,-10,2,-2
CCCCN(CC)CCNC(=O)C1c2cc(OC)c(OC)cc2C(=O)N2CCc3ccccc3C12 (stereo not drawn),0,3,-76*,4,-5
CCCc1[nH]n(-c2ccc([N+](=O)[O-])cc2)c(=O)c1C=NCCc1c[nH]c2ccccc12,4,7,11,-17,-2
CCOC(=O)c1c(C)n(-c2ccccc2)c2ccc(OC(=O)c3ccccc3Cl)cc12,4,4,nt,7,-1
O=C(O)C1SCCN1S(=O)(=O)c1ccc2ccccc2c1 (stereo not drawn),0,1,11,4,5
O=c1cc(CN2CCN(Cc3ccccc3)CC2)c2cc3c(cc2o1)CCC3,1,-39,-62*,-1,-11
Cc1ccccc1NS(=O)(=O)c1ccc(S(=O)(=O)N2CCCC2)cc1,nt,1,4,nt,nt
COc1ccc(C(=O)NCCCN2CCN(CCCNC(=O)c3ccc(OC)c(OC)c3)CC2)cc1OC,1,-2,-4,-3,-5
CN1CCN(c2nc(Nc3ccccc3)nc(N)c2[N+](=O)[O-])CC1,1,-39,-67*,0,-4
O=C(C1=NN(c2ccccc2)C2C(=O)N(c3ccccc3Cl)C(=O)C12)c1ccccc1 (stereo not drawn),193*,12,-21,-10,-5
COc1cccc(N2CCN(c3c4c(nc5ncnn35)CCC4)CC2)c1,5,8,14,-30*,-7
CC(C)C[C@@H](CN)NC(=O)c1nc[nH]c1C(=O)N[C@@H](Cc1ccccc1)C(=O)CNC[C@H](C)NC(=O)c1nc[nH]c1C(=O)N[C@@H](C)C(=O)O,nt,43*,21,nt,nt
Cc1cccc(-c2nc(S(=O)(=O)c3ccc(F)cc3)c(NCCCN3CCOCC3)o2)c1,22,-12,-73*,16,-3
COc1ccc(C(=O)/C=C/c2ccc(N(C)C)cc2)c(OC)c1,295*,4,14,4,-5
CCOCCCNC(=O)c1ccc(C2SCC(=O)N2Cc2ccccc2)cc1 (stereo not drawn),6,-1,19,5,-1
COc1ccc(-c2[nH]c(-c3ccc4c(c3)OCO4)nc2-c2ccccc2)cc1,3,5,2,-76*,-5
COc1ccccc1/C=C/c1nc2ccc(OC(C)=O)cc2c(=O)o1,0,1,-1,11,-3
O=C(CSc1nnc(Cc2cccs2)n1C1CCCCC1)N1CCN(C(=O)c2ccco2)CC1,-1,-8,-62*,15,10
O=C1CNC(=S)N1Cc1ccc(F)cc1,6,17,-10,-9,0
CN(C)CCCN(C(=O)c1ccc2c(c1)CCCC2)c1nc2cc3c(cc2s1)OCO3,39*,-13,-17,-27,-2
SMILES,D1 agonist,D3 ag,D3 antag,D1 antagonist,D1 potentiator
O=C(CSc1ccccn1)Nc1nonc1[N+](=O)[O-],3,-3,-70*,-17,-2
Cc1ccccc1CSCC(=O)N/N=C/c1cccs1,6,3,14,-41*,-8
COc1cccc(N2CCN(S(=O)(=O)c3ccc(-c4ccno4)cc3OC)CC2)c1,0,1,nt,-21,-4
CCc1ccc(NC(=O)N2CCC(N3CCN(Cc4ccc(C)cc4)C(=O)C3=O)CC2)cc1,0,-2,nt,-9,0
Cc1ccc(C)c(NC(=O)Cn2c(=O)oc3cc(S(=O)(=O)NCc4ccccc4)ccc32)c1,-1,2,nt,-27,1
CCc1ccccc1NC(=O)C1CCCN(S(=O)(=O)c2ccc3c(c2)CC(C)N3C(C)=O)C1 (stereo not drawn),2,-6,-9,-14,-1
CC(C)N1CCN(S(=O)(=O)c2ccc3ccccc3c2)CC1,2,-2,-1,-92*,-1
CCOCCn1c(=O)c2c(nc3n2CCCN3CCc2ccccc2)n(C)c1=O,3,2,-1,1,-7
CSc1ccc(S(=O)(=O)NCC(=O)OCC(=O)N2CCCCC2C)cc1[N+](=O)[O-] (stereo not drawn),1,3,-1,-7,2
CN(C)c1ccc(C(=O)NN2C(=O)c3ccccc3C2=O)cc1,0,4,-11,-32*,-4
Cc1cc(C(=O)NCc2cc(C)n(C)n2)sc1-c1ccccc1,6,2,-9,-34*,-8
O=C(COC(=O)c1ccco1)Nc1nc2ccc([N+](=O)[O-])cc2s1,9,-5,-10,-52*,-13
c1ccc(CNCC2COc3ccccc3O2)cc1 (stereo not drawn),1,19,0,5,-4
COc1ccc(OC)c2c1C(=O)c1ccccc1C2=O,31*,-1,14,-1,0
CC(C)(C)c1ccc(NC(=O)C2=CC=CN3CCS(=O)(=O)N=C23)cc1,3,1,-21,-8,0
O=C(Nc1cccc(F)c1)c1ccc2snnc2c1,16,2,nt,-31*,-2
COc1cc(NC(=O)Nc2ccccc2OC)c(OC)cc1NC(=O)CN1CCCCC1,1,-5,6,-32*,-12
COc1ccc(C(CNC(=O)COc2cccc(C(F)(F)F)c2)N2CCCC2)cc1 (stereo not drawn),2,-26,-107*,17,-8
CC(=O)c1ccc(NS(=O)(=O)c2cccc3cccnc23)cc1,nt,-1,-7,nt,nt
Cc1ccc(N=Cc2cc(Br)cc(Cl)c2O)cc1,5,-28,-65*,-4,7
C[N+](C)(C)CC(O)CC(=O)[O-] (stereo not drawn),nt,14,nt,nt,nt
COc1ccc(C(=O)NCc2nnc(SCC(=O)Nc3ccccc3)n2-c2ccccc2)cc1,0,-16,nt,1,-1
O=C(CN1C(=O)CSc2ccc(S(=O)(=O)N3CCOCC3)cc21)NCCCN1CCc2ccccc2C1,-1,-11,-62*,8,-2
